Assay outcomes deposited in PubChem BioAssay by National Center for Advancing Translational Sciences (NCATS).
This is a sample that favours compounds with a hit; in the whole collection about 15% have one here.
HCV inh: blocks hepatitis C virus. Huh7.5.1 HCVcc-Cre infection, luciferase reporter, 44 h. actives 3.4% (n = 340,000). Potency, µM (titrated, usually from 41.8 µM), for inactives: at the highest dose activity change, negative = inhibition, hits mostly inhibitors; further: potency means the concentration at half of the fitted maximal effect; on the % scale 0 is the no-effect control and ±100 the full control effect
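Compounds are dispensed onto cells plated 4 h earlier at 1,000 per well, with HCVcc-Cre virus (about 0.5 moi) added next. Following 44 h of culture, luminescent signal is measured for 15 sec after 15 min with substrate at room temperature.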
SARS PLpro yeast: inhibitors of SARS-CoV papain-like protease in yeast. actives 0.19% (n = 330,000). AID 485353. S. cerevisiae expressing SARS-CoV PLpro, growth rescue. Potency, µM (top dose mostly 32.9 µM), for the others: at the top dose activity, positive = growth rescue, most hits filed as activators; calls by dose curve; further: potency means the concentration at half of the fitted maximal effect; 0% is about no effect; nearly all actives have a fitted effect of over 55% in size
Pf growth 48h: P. falciparum growth inhibition at 48 hours (one generation) | P. falciparum luciferase growth in erythrocytes, 48 h | Potency, µM (series often up to 28.7 µM), for inactives: top-dose activity change, negative = inhibition, usual class: inhibitors | actives 5.9% (n = 310,000) | AID 504832; further: potency means the concentration at half of the fitted maximal effect; on the % scale 0 is the no-effect control and ±100 the full control effect
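First compound was added to culture medium, then infected red cells at 0.1% parasitemia and 2% hematocrit (final). After incubation at 37 C under 5% CO2, luciferase detection reagent was dispensed and light output recorded.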
HCMV antiviral: inhibitors of human cytomegalovirus; HFF cells, HCMV-luciferase reporter, 72 h; active compounds read low; activity change, negative = inhibition, % at 57.5 µM; actives 4.5% (n = 410,000); AID 1259415; in the data active means activity change below about -60%; inconclusive means no clear call, values can overlap the other calls; inactive means above about -39%; further: on the % scale 0 is the no-effect control and ±100 the full control effect
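Inhibition of viral replication was scored as loss of reporter luminescence in HFFs infected with HCMV-luciferase (MOI 1 PFU/cell) for 72 h; compounds tested at 2 doses, normalized to buffer and Salinomycin controls.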
Sm TGR inh: inhibitors of Schistosoma mansoni thioredoxin glutathione reductase; Q962Y6; purified TGR, DTNB reduction, TNB absorbance 405 nm; Potency, µM (doses to about 114 µM), without a hit: top-dose activity change, negative = inhibition, usual class: inhibitors; actives 3% (n = 360,000); AID 485364; further: potency means the concentration at half of the fitted maximal effect; on the % scale 0 is the no-effect control and ±100 the full control effect; nearly all actives have a fitted effect of over 60% in size
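Kinetic colorimetric format: TGR-catalysed, NADPH-driven DTNB reduction monitored via TNB absorbance. Enzyme dispensed at 20 nM; compound exposure 15 min at room temperature before reaction start.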
Pf growth 96h: inhibits malaria parasite growth, 96 h. P. falciparum luciferase reporter growth, 96 h. Potency, µM (top dose mostly 28.7 µM), for inactives: top-dose activity change, negative = inhibition, hits mostly inhibitors. actives 6.9% (n = 320,000). AID 504834; further: potency means the concentration at half of the fitted maximal effect; on the % scale 0 is the no-effect control and ±100 the full control effect
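Cell-based qHTS: luciferase-tagged P. falciparum in erythrocytes (2% hematocrit, 0.05% parasitemia final) incubated with compounds for 96 hours, 37 C, 5% CO2; luciferase detection reagent then added and luminescence measured.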
* hit, by the source's call; u = inconclusive; x = not tested or not shown; ! = not confirmed by another sample; [ ] = remark or other dose. Unless noted, the call rests on the fitted dose curve; in most records, active means well fitted curve in the direction sought with a large enough effect; inconclusive means small, poorly fitted or top-dose-only effect, or another doubt; inactive means no such curve, though single readings can be large; an effect the other way counts as inactive or inconclusive.

SMILES	HCV inh	SARS PLpro yeast	Pf growth 48h	HCMV antiviral	Sm TGR inh	Pf growth 96h
Cn1nnnc1SCC(=O)NCc1ccco1	2.1%	u	-2.8%	38.1	-14.0%	32.4%
CN(C)/C=C(/C(=O)c1ccc(Cl)c(Cl)c1)S(C)(=O)=O	18.7%	0.9%	6.3%	-4.4	0.5%	30.9%
Cc1nn(C)cc1S(=O)(=O)Nc1ccc(C(F)(F)F)cc1	9.5%	1.4%	31.7%	-6.7	1.1%	-5.8%
Cc1cc(C)cc(OCCCn2ccnc2)c1	-8.1%	-5.2%	-10.2%	4.0	0.0%	4.65µM*
CCOC(=O)c1c(NC(=O)c2ccccc2)sc2c1CCc1ccccc1-2	-22.0%	-9.9%	-3.3%	-20.8	0.6%	u
O=S(=O)(Nc1ccc(-c2ccc3nncn3n2)cc1)c1cccc(F)c1	-15.8%[8.37 µM]	0.5%	-12.9%	-11.6	-2.6%	-3.3%
CSc1ccc(S(=O)(=O)NC(C)c2ccccc2)cc1 (stereo not drawn)	-0.3%	0.8%	8.5%	u	x	8.6%
Cc1cc(N2CCCCCC2)nc(-c2ccccc2O)n1	12.6µM*	-12.2%	-26.4%	45.7	8.1%	x
COc1ccc(OCC(=O)N(C)Cc2ccccc2)cc1	29.3%	2.0%	1.3%	-22.9	1.4%	10.5%
CSc1ccccc1C(=O)C1CCCN(Cc2ccncc2)C1 (stereo not drawn)	u	0.7%	u	20.9	-15.3%	1.17µM*
COCc1cc(C)nc(SCC[N+](C)(C)CC(=O)c2ccccc2)c1C#N	6.7%	-0.8%	u	u	7.8%	9.3%
CCn1nc(C(=O)OCC(=O)N(CCC#N)c2ccccc2)c2ccccc2c1=O	21.7%	0.7%	-19.6%	-14.7	-19.7%	-21.2%
C/C(=N\Nc1ccc(Cl)c(C(=O)O)c1)c1ccc(Br)s1	9.7%	0.1%	x	-1.3	50.1µM*	34.3%
CCOC(=O)CCn1c(=S)n(CCC(=O)OCC)c2ccccc21	0.2%	4.1%	3.7µM*	-4.7	3.2%	42.5%
CCNc1nc(NCC)n2c(SC(C(=O)Nc3cc(Cl)cc(Cl)c3)c3ccccc3)nnc2n1 (stereo not drawn)	u	3.2%	11.7%	-101.0*	-2.4%	10.4µM*
O=C(Cc1cccc2ccccc12)Nc1ccc(-c2cc3ccccc3oc2=O)cc1	u	6.3%	11.7µM*	-39.3	-2.7%	u
CC(=O)c1ccc(OC(=O)c2cc3ccccc3oc2=O)cc1	x	-0.4%	-4.4%	x	x	102.6%
C=C1C[C@H]2[C@@H]3CCc4cc(OC)ccc4[C@H]3CC[C@]12C	7.9%	0.3%	7.2%	-69.4*	-0.9%	78.7%
O=C(CSc1ccc(-c2cccnc2)nn1)Nc1ccccc1C(F)(F)F	-21.5%	-3.3%	-14.5%	u	-0.2%	10.4µM*
Cc1ccc(CCNC(=O)CN2CCN(Cc3ccc(Cl)cc3)C2=O)cc1	x	x	x	-28.6	4.4%	x
CCCNc1nc2c(c(=O)n(C)c(=O)n2C)n1CCCc1ccccc1	u	0.8%	u	-7.8	-0.2%	1.47µM*
Cc1csc2c(N3CCC(C(=O)O)CC3)ncnc12	15.2%	0.5%	0.0%	7.2	-5.2%	62.5%
O=C(NCc1ccco1)c1cnc2sccn2c1=O	10.0%	-1.5%	25.2%	24.6	u	17.4%
Cc1ccc(CSc2ncc(Cl)c(C(=O)Nc3nnc(C)s3)n2)cc1	x	x	x	14.9	-3.6%	x
C#CCOc1c(Br)cc(/C=N/O)cc1OCC	2.24µM*	-23.3%	x	u	-24.3%	26.2%
SMILES	HCV inh	SARS PLpro yeast	Pf growth 48h	HCMV antiviral	Sm TGR inh	Pf growth 96h
C[C@H](NC(=O)c1nc[nH]c1C(=O)NC(c1ccccc1)c1ccccc1)C(=O)OCc1ccccc1	6.1%	-0.5%	10.4µM*	21.5	-8.8%	u
CCOCCCNC(=O)c1cc(C)nn1-c1ccccc1	21.1%	5.9%	8.4%	-5.1	-6.6%	11.7µM*
C=CC1CN2CCC1CC2C(OC(C)=O)c1ccnc2ccc(OC)cc12 (stereo not drawn)	-4.3%	0.1%	0.37µM*	4.8	4.2%	0.294µM*
CCOc1ccc(-c2cnc(NCc3ccc(OC)cc3OC)n2C)cc1	x	x	x	-28.0	-2.4%	x
COc1ccc(-c2nc(N)nc(C)c2-c2ccc(Cl)cc2)c(O)c1	-21.7%	-4.2%	u	u	-11.7%	u
Cc1ccc(NC(=O)c2ccc(CNS(=O)(=O)c3ccc4c(c3)C(C)(C)C(=O)N4C)cc2)cc1F	x	x	x	-32.0	-1.0%	x
O=C(O)c1ccc(COc2ccc3ccccc3c2/C=C2/NC(=O)N(c3ccccc3)C2=O)cc1	6.9%	-38.7%	5.86µM*	-6.1	1.0%	u
COc1ccccc1/C=C/C(=O)NC(=S)NCC1CCCO1 (stereo not drawn)	-12.1%	-1.2%	u	-61.9*	-25.5%	u
CNC(=O)/C(=C\c1ccc2c(c1)OCO2)NC(=O)c1ccc(Br)cc1	11.8%	0.8%	-15.1%	-60.5*	3.6%	16.8%
CCOc1ccc(OCCn2ccnc2)cc1	19.0%	-8.0%	1.1%	7.6	-3.7%	38.5%
CC1(C)OC(=O)C(=NNc2ccc(C(=O)O)cc2)C(=O)O1	23.9%	1.2%	26.2%	-90.0*	-2.5%	7.3%
CCOc1ccc(CCNC(=O)c2ccc(CS(=O)Cc3ccc(Cl)cc3)o2)cc1OCC (stereo not drawn)	2.51µM*	3.1%	-9.0%	-30.2	-29.7%	u
COC(=O)C1=C(C(=O)OC)[C@@H]2N(C)c3ccc(OC)cc3[C@@]23C[C@@H](C(=O)OC)N(C(=O)COCc2ccccc2)C3=N1	16.7%	x	x	10.5	x	x
O=C(CSc1ccc(-c2cccnc2)nn1)Nc1ccc(F)cc1F	-9.3%	-5.7%	2.1%	-34.8	7.08µM*	u
COc1ccc(N2CC(NC(=O)C3CC3)CC2=O)cc1OC (stereo not drawn)	x	x	x	-32.9	5.4%	x
COc1cc(C(=O)NCc2nnc(SCC(=O)Nc3cccc(C(F)(F)F)c3)o2)cc(OC)c1OC	-17.5%	2.5%	-13.1%	14.6	-5.5%	u
Cc1cccc(-c2cc(C(=O)Nc3ccncc3)c3ccccc3n2)c1	-17.5%	-8.1%	1.04µM*	-7.1	-9.8%	2.33µM*
COc1ccc2c(c1)[C@@H](NCc1nccs1)[C@H](C)[C@@H](c1ccccc1)N2C(=O)NC(C)C	x	x	x	-8.8	x	x
COc1ccc(-c2cc(-c3ccc(Cl)cc3)c(C#N)c(SCC(=O)O)n2)cc1	1.8%	10.2%	0.0%	16.8	u	u
O=C(NC1CCCc2c1cnn2-c1ccccc1F)c1ccncc1 (stereo not drawn)	x	x	x	-84.0*	x	x
CC(C)(C)NC(=O)C(c1ccc(-c2ccccc2)cc1)N(C[C@H]1CC[C@@H]([C@@H]2CC[C@H](CO)O2)O1)C(=O)c1ccc(C(C)(C)C)cc1 (stereo partly drawn)	u	2.6%	x	-100.7*	x	x
C/C(=N\NC(=S)Nc1ccc(C)c(C)c1)c1ccc(N2CCOCC2)cc1	u	-21.6%	11.7µM*	-60.7*	-2.8%	3.7µM*
Cc1csc2ncc(C(=O)Nc3ccon3)c(=O)n12	11.8%	-14.0%	18.3%	10.3	1.8%	2.62µM*
COc1ccc(C(C)(C)C)cc1NC(=O)c1ccoc1C	u	-19.5%	11.7µM*	-32.8	-9.7%	11.7µM*
